# Bioassay records from PubChem.
# Shiga inhibitor – inhibitors of Shiga toxin in Vero cells. 290,000 tested, 9.2% active. inhibition, % at 38.7 µM. Vero cells, Shiga toxin protein synthesis inhibition reporter; in the data active = inhibition mostly above about 28%, no sharp cut-off; inactive = mostly below about 43%; also: 0% is about no effect
# AmpC inh no detg – inhibitors of E. coli AmpC beta-lactamase without detergent; Potency, µM (series often up to 57.1 µM), without a hit: top-dose activity change, negative = inhibition, actives largely listed as inhibitors; 330,000 tested, 0.52% active; P00811; AmpC nitrocefin hydrolysis, absorbance 480 nm, 0.0001% Triton;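 also: potency is read from the fitted curve at half-maximal effect; plate controls were no compound for no effect and no enzyme for full effect; nearly all actives have a fitted effect of over 20% in size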
# Target sequence (P00811 whole entry, looked up): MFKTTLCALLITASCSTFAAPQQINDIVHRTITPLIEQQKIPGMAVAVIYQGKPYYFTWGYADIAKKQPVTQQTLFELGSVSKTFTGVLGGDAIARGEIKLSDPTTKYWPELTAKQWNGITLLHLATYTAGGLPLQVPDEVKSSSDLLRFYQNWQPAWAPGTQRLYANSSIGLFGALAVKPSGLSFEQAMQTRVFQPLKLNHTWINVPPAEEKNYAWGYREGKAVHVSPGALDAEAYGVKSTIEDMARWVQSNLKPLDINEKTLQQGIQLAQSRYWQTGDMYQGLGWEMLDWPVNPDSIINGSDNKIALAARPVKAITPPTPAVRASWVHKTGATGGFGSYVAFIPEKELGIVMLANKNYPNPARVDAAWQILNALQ
#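 20 mM phosphate pH 7.0 + 0.01% (detergent screen) or 0.0001% Triton X-100; 5.3 nM AmpC reagent; cpd preinc 15 min RT; nitrocefin (800 uM stock) to start; A480 q20 s × 4 min; Activity was normalised to no-enzyme and no-compound control wells.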
# AmpC inh detg – AmpC beta-lactamase inhibition with detergent present | AmpC hydrolysis of nitrocefin, absorbance 480 nm, 0.01% Triton | 370,000 tested, 0.041% active | Potency, µM (series often up to 114 µM), for inactives: at the highest dose activity change, negative = inhibition, usual class: inhibitors | P00811;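 also: potency is read from the fitted curve at half-maximal effect; 0% = no-compound wells and -100% = no-enzyme wells; nearly all actives have a fitted effect of over 25% in size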
#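 20 mM phosphate pH 7.0 + 0.01% (detergent screen) or 0.0001% Triton X-100; 5.3 nM AmpC reagent; cpd preinc 15 min RT; nitrocefin (800 uM stock) to start; A480 q20 s × 4 min; Activity was normalised to no-enzyme and no-compound control wells.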
# Cycloheximide cs – counter-screen for Shiga toxin inhibitors: cycloheximide protein synthesis inhibition | max response, % | cell reporter, cycloheximide protein synthesis inhibition counterscreen | 300,000 tested, 12% active; in the data active = max response mostly above about 13%, no sharp cut-off; inactive = mostly below about 14%; also: read at 38.3 µM for the half of the compounds with a filed dose; 0% is about no effect
# NS1 function inh – inhibitors of influenza NS1 protein function | Potency, µM (top dose mostly 46.1 µM), for inactives: at the highest dose activity, positive = more growth | 270,000 tested, 0.4% active; calls by dose curve; also: potency is read from the fitted curve at half-maximal effect; actives are rising curves; nearly all actives have a fitted effect of over 50% in size
#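 Growth recovery, yeast-based: influenza A NS1 expressed in S. cerevisiae causes slow growth, and suppressors are detected by OD600. The parent strain without NS1 is used as positive control.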
# Numbers without * were called inactive; ? = inconclusive; / = no result shown; [ ] = dose if it differs, or a comment. Many of the other results were omitted from the sample, so hits are more common in it than they were. Unless noted, calls follow the shape of the dose curve; as a rule, active = well fitted curve in the direction sought with a large enough effect; inconclusive = small, poorly fitted or top-dose-only effect, or another doubt; inactive = no such curve, though single readings can be large; an effect the other way counts as inactive or inconclusive.
SMILES,Shiga inhibitor,AmpC inh no detg,AmpC inh detg,Cycloheximide cs,NS1 function inh
S=C(Nc1ccc2nsnc2c1)N1CCCCC1,42.0*,-35.8%,1.0%,11.3*,8.0%
Brc1ccc(/C=C/C=N/Nc2nc3ccccc3s2)cc1,49.1*,-20.1%,10.5%,18.8,?
COc1cc(/C=C/C(=O)OCC(=O)Nc2cc(S(=O)(=O)N(C)C)ccc2Cl)ccc1O,22.3,-24.9%,-7.7%,9.9,-8.3%
O=C1NC(=O)/C(=C/c2ccc(-c3cc(C(=O)O)ccc3Cl)o2)S1,-7.1,-34.6%,-12.1%,-1.0,4.1%
CN1C(=O)c2ccccc2Sc2ccc(NC(=O)COc3ccc(F)cc3)cc21,/,/,2.2%,/,/
Cc1cccc(-c2nnc(-c3ccc(N)cc3)o2)c1,75.4*,-18.7%,4.3%,35.2*,-13.1%
CCN(C(=O)CSc1ncc2c(n1)-c1cc(Cl)ccc1N(Cc1ccccc1)S2(=O)=O)c1cccc(C)c1,/,/,1.6%,/,/
S=c1nc(Cc2ccccc2)[nH]c2ccccc12,-7.2,-24.9%,-7.1%,-2.1,12.3%
CN(C(=O)Cn1nc(Cc2cccnc2)c2ccccc2c1=O)c1cccc(C(F)(F)F)c1,/,/,11.7%,/,/
CC(=O)c1c(C)[nH]c(C(=O)/C(C#N)=C/c2cccc(C)c2)c1C,-4.8,-32.1%,-7.9%,-6.7,21.5%
CN(C(=O)c1ccc(Br)o1)C1CCS(=O)(=O)C1 (stereo unspecified),-2.2,-16.1%,?,-2.8,10.0%
COc1cccc2sc3cc(C#CC4(O)CCCCC4)ccc3c(=O)c12,/,182.8%,/,/,/
O=C(O)CC(NS(=O)(=O)c1ccc(Cl)s1)c1ccccc1 (stereo unspecified),/,/,23.3%,/,/
CC(=O)Nc1ccn(C2OC(C(COC(C)=O)NC(=O)C(COCc3ccccc3)NC(=O)OC(C)(C)C)C(OC(C)=O)C2OC(C)=O)c(=O)n1 (stereo unspecified),-3.8,/,/,-0.7,/
COc1ccc(Cc2nc3ccc(C(=O)NCc4cc(Br)ccc4OC)cc3o2)cc1,/,/,19.8%,/,/
CCc1ccc(N/C(SCc2ccccc2C)=C(/C#N)C(=O)NCc2ccco2)cc1,24.2,-39.5%,-1.2%,15.1*,8.6%
CC1(C)CC(=O)C2=C(C1)Nc1ccccc1NC2c1ccc(F)cc1 (stereo unspecified),16.9,6.8%,7.9%,13.3,2.1%
CC1CCCN(C(=O)c2ccncc2)C1 (stereo unspecified),2.8,-9.7%,0.3%,-1.8,2.1%
Cc1ccc(NC(=O)c2ccc(OCc3c(C)noc3C)cc2)cc1C,/,-41.6%,/,/,/
CC12CN3CCN(C1)CC(C)(C3)C2=NN,74.1*,-10.5%,-0.1%,20.6*,0.6%
Nc1nc2ccccc2n1CCOc1ccc(Br)cc1,-1.2,-23.5%,-8.6%,-2.9,-3.8%
COc1cccc(NC(=S)NCc2ccccc2)c1,33.0*,-51.7%,-14.5%,21.7*,13.2%
O=[N+]([O-])c1ccc(-c2nc(-c3ccncc3)no2)cc1,37.3*,-15.9%,-3.5%,18.3*,-43.0%
COc1ccc(Cl)cc1C(=O)CSc1nnnn1C,1.7,-11.7%,6.9%,-6.9,0.8%
COc1ccc(N=Nc2cc(C)ccc2O)cc1,82.3*,-25.1%,-4.7%,48.2*,2.5%
SMILES,Shiga inhibitor,AmpC inh no detg,AmpC inh detg,Cycloheximide cs,NS1 function inh
CSc1ccc(/C=C/C(=O)N2CCCN(C)CC2)cc1,52.5*,-7.6%,9.6%,23.2*,/
Cc1cccc(C(=O)Nc2cc(S(=O)(=O)N3CCOCC3)ccc2N2CCCCC2)c1,/,59.8%,-3.2%,/,/
COc1ccc(CCCNC(=O)C2CCC(=O)N(Cc3ccccc3F)C2)cc1 (stereo unspecified),27.2,80.2%,5.5%,30.6*,-1.4%
Cc1ccccc1C(=O)NC(=S)Nc1ccc(N2CCOCC2)cc1,6.1,-13.2%,-0.7%,11.3*,/
CC(C)C(=O)Nc1nnc(CSCc2ccccc2F)s1,36.7,-5.8%,1.5%,12.9,-9.1%
Cc1cc(C)c2nc(SCC(=O)N3CC(=O)Nc4ccccc43)c(C#N)cc2c1,-8.1,3.55µM*,2.1%,-1.9,11.0%
O=C(CSc1cccc2cccc(Cl)c12)NC1=NCCS1,36.0,15.1%,0.6%,14.7,-4.6%
O=C1CC(c2ccccc2)Cc2[nH]c(=O)c(-c3nc(-c4ccc(F)cc4)cs3)cc21 (stereo unspecified),-3.9,/,20.6%,-5.1,/
CSc1ccc(C2C(C(=O)c3ccco3)=C(O)C(=O)N2c2nnc(SC)s2)cc1 (stereo unspecified),74.9*,-50.3%,-1.7%,36.2*,16.6%
COc1cc(C2c3c(n[nH]c3C)C(=O)N2c2ccc(Br)cc2)ccc1O (stereo unspecified),6.9,-31.5%,-15.7%,15.3*,10.4%
O=C(Cn1cnc2c(oc3ccccc32)c1=O)Nc1ccc(F)cc1F,/,/,-4.5%,/,/
Cc1cc(C)c(C#N)c(SCc2ccc(C(=O)O)cc2)n1,-8.1,-19.0%,-10.8%,-4.8,-12.0%
CC(=O)Nc1ccc(N=C(C2=C(O)c3ccccc3C2=O)c2ccccc2)cc1,63.3*,48.5%,1.5%,44.0*,/
